Experimental data reported in publication PMC5540273 (PLoS ONE, 2017).
Like-named read-outs stand apart in the source and are kept apart here.

Assays:
NIM1 = tested on: T1, NIM1; conditions: concentration: 1 μM, replicates: in singlicate; n = 1
T1 construct: gene MGC42105

NLK = conditions: concentration: 1 μM, replicates: in singlicate; n = 1
OSR1 = tested on: T2, OSR1; conditions: concentration: 1 μM, replicates: in singlicate; n = 1
T2 construct: gene OXSR1

PAK1 = conditions: concentration: 1 μM, replicates: in singlicate; n = 1
PAK2 = conditions: concentration: 1 μM, replicates: in singlicate; n = 1
PAK3 = conditions: concentration: 1 μM, replicates: in singlicate; n = 1
PAK4 = conditions: n = 1
PAK6 = conditions: n = 1
PAK7 = conditions: concentration: 1 μM, replicates: in singlicate; n = 1
PCTK1 = tested on: T3, PCTK1; conditions: concentration: 1 μM, replicates: in singlicate; n = 1
T3 construct: gene CDK16

[1] = concentration: 1 μM, replicates: in singlicate
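Further: KINOMEscan kinase panel screen.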

SMILES	%Inh (NIM1) [%]	%Inh (NLK) [%]	%Inh (OSR1) [%]	%Inh (PAK1) [%]	%Inh (PAK2) [%]	%Inh (PAK3) [%]	%Inh (PAK4; [1]) [%]	%Inh (PAK6; [1]) [%]	%Inh (PAK7) [%]	%Inh (PCTK1) [%]	%Inh (PAK4; 1 µM) [%]	%Inh (PAK6; 1 µM) [%]
c1ccc(Oc2ccc(Nc3ccnc4cc(-c5ccc(CNCCN6CCOCC6)o5)ccc34)cc2)nc1 [GW567145]	20	12	2	0	0	3	0	0	0	0		
CCn1c(-c2nonc2N)nc2c(C#CC(C)(C)O)nc(OC[C@H](N)c3ccccc3)cc21 [GSK943949]	0	7	0	0	0	27	94.6	97.9	98	0		
O=C(Nc1cccc(Oc2ccc3nc(NC(=O)C4CC4)cn3n2)c1)c1ccccc1C(F)(F)F	0	37	0	8	6	4	0	9	0	0		
Cl.NC(=O)c1cccc(Nc2nccc(Nc3ccc(Oc4c(Cl)cccc4Cl)c(Cl)c3)n2)c1 [GW659009]	7	0	15	34	8	72	0	0	0	0		
O=C(Nc1n[nH]c2cc(-c3ccoc3)ccc12)C1CC1 [SB-738481]	100	4	0	0	15	18	0	0	0	61		
Cc1ccc(C(=O)N2CC[C@@H](O)C2)cc1-n1c(C)cc(OCc2ccc(F)cc2F)c(Br)c1=O	0	4	0	0	0	0	0	0	0	0		
Nc1n[nH]c2cnc(-c3ccccc3)cc12 [SB-642124]	29	31	12	21	15	34	0	0	6	11		
O=C(Nc1cccc(-c2nn3ncccc3c2-c2ccnc(Nc3ccccc3)n2)c1)c1c(F)cccc1F [GSK198271]	4	95.1	16	24	16	31	0	1	0	10		
COc1ccc(CNC(=O)NC2CCN(c3ccnc(Nc4ccc(F)cc4)n3)CC2)cc1 [GSK1379788]	8	0	0	0	0	6	0	0	2	0		
O=C(NC1CCN(c2ccnc(Nc3ccc(F)cc3)n2)C1)c1cc2ccccc2s1 (centres unmarked) [GSK1379716]	34	31	11	18	16	19	0	0	4	0		
COC(=O)Nc1nc2ccc(Oc3ccc(NC(=O)Nc4cc(C(F)(F)F)ccc4F)cc3)cc2n1C.Cl [GW692089]	32	8	0	0	0	6	0	0	0	0		
COc1cc(Nc2nccc(-c3c(-c4cccc(NC(=O)c5c(F)cccc5F)c4)nn4ccccc34)n2)cc(OC)c1OC [GSK323521]	39	0	4	11	5	44	9	7	6	3		
CC(=O)Nc1nc2cnc(Nc3cc(NC(=O)c4cccc(C5(C#N)CC5)c4Cl)ccc3C)nc2s1	6	33	0	12	0	0	7	0	9	6		
O=C(Nc1cccc(-c2nn3ccccc3c2-c2ccnc(Nc3cccc(C(F)(F)F)c3)n2)c1)c1c(F)cccc1F [GSK292658]	2	33	19	9	6	21	0	0	0	2		
CN(C)Cc1ccc(-c2ccc3c(Nc4ccc(Oc5ccccn5)cc4)ccnc3c2)o1 [GW567148]	23	0	15	0	0	22	0	0	0	3		
Cc1cccc(Nc2nc(N[C@H]3CCNC3)ncc2C(N)=O)c1.Cl [GSK2197149]	11	0	18	38	70	66	95.8	78	98	14		

SMILES	%Inh (NIM1) [%]	%Inh (NLK) [%]	%Inh (OSR1) [%]	%Inh (PAK1) [%]	%Inh (PAK2) [%]	%Inh (PAK3) [%]	%Inh (PAK4; [1]) [%]	%Inh (PAK6; [1]) [%]	%Inh (PAK7) [%]	%Inh (PCTK1) [%]	%Inh (PAK4; 1 µM) [%]	%Inh (PAK6; 1 µM) [%]
Oc1cc(Nc2ccnc3cc(I)ccc23)ccc1F [GW552771]	17	58	8	0	0	17	0	0	0	3		
C[C@@H]1CC[C@@H](C(=O)Nc2ccccc2)CN1c1cc(-c2ccc3c(N)n[nH]c3c2)nc(N)n1 [GSK2286062]	23	11	10	20	6	0	0	0	6	0		
COc1ccc(Nc2nccc(NCCNC(=O)c3cc4ccccc4s3)n2)cc1 [GSK1379896]	4	49	10	7	0	2	0	1	0	1		
COc1cc(Nc2nccc(-c3c(-c4cccc(NC(=O)c5c(F)cccc5F)c4)nn4ncccc34)n2)cc(OC)c1OC [GSK327238]	0	82	19	70	9	36	0	11	41	11		
CC(C)(C)c1ccc2nccc(Nc3cccc(O)c3)c2c1 [GW856795]	30	0	0	0	0	0	23	0	2	0		
COc1cccc(NC(=O)NC2CCN(c3ccnc(Nc4cc(OC)c(OC)c(OC)c4)n3)C2)c1 (centres unmarked) [GSK1379763]	15	63	0	0	0	0	0	16	0	6		
CN1CCN(Cc2cccc(-c3ccc4c(Nc5ccc(Oc6ccccc6)cc5)ccnc4c3)c2)CC1 [GW578342]	22	41	4	16	0	29	0	0	0	0		
CSc1cccc2c(-c3ccncn3)c(-c3ccc(F)cc3)nn12 [GW514786]	19	70	8	11	25	19	0	3	0	2		
CNC(=O)c1ccccc1Nc1nc(Nc2ccc(N3CCOCC3)cc2)ncc1Cl.Cl [GSK1576028]	41	26	35	71	61	100	78	66	83	11		
CCn1c(-c2nonc2N)nc2c(C#CC(C)(C)O)ncc(OCCCCN)c21.O=C(O)C(F)(F)F.O=C(O)C(F)(F)F [GSK507274]	29	0	40	81	88	49			99	8	98.1	89
COc1cc(Nc2ncc3c(C)nc(-c4cc5ccccc5[nH]4)n3n2)cc(OC)c1OC [GW869516]	0	0	0	5	22	69	33	23	28	0		
Fc1ccc(-c2ncn(C3CCNCC3)c2-c2ccnc(Oc3ccc(-c4ccccc4)cc3)n2)cc1 [SB-245391]	42	52	36	25	18	22	14	25	0	16		
O=C(Nc1cccc(-c2nn3ccccc3c2-c2ccnc(Nc3cccc(F)c3)n2)c1)c1c(F)ccc(F)c1Cl [GSK357952]	7	46	2	0	2	16	0	0	15	0		
c1ccc(-c2n[nH]cc2Nc2ccnc3ccccc23)nc1 [GW694077]	25	53	7	6	50	1	20	0	2	4		
Cc1ccc(F)c(C(=O)Nc2cccc(-c3nn4ccccc4c3-c3ccnc(Nc4cccc(F)c4)n3)c2)c1F [GSK361061]	0	77	100	4	21	42	3	0	14	0		
COc1cccc(-c2ccc3c(NC(=O)C4CC4)n[nH]c3n2)c1 [SB-710903]	46	49	13	0	0	1	0	0	8	10		
